Compound activity (PubChem)
Dicer inh: human Dicer pre-microRNA cleavage inhibition | 47,000 tested, 6% active | cat-ELCCA pre-miR-21 Dicer processing, chemiluminescence; hits give high values | z-score at 25 µM | AID 1347074; in the data active = z-score above about 3, passing the limit was not always enough;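 also: higher signal means more uncleaved substrate so more Dicer inhibition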
A number is an active result; – = inactive; ! = not confirmed by another sample. This excerpt belongs to a sample that is enriched for hits.

SMILES | Dicer inh
O=C(CCc1nc2ccccc2[nH]c1=O)OCc1ccc(Br)cc1 | –
O=C1OC(COc2ccccc2)CN1c1ccccc1 (stereo unspecified) | 3.4
Cc1ccc(C2c3c(oc4ccccc4c3=O)C(=O)N2c2ccccn2)cc1 (stereo unspecified) | –
COc1ccc(C2Nc3ccccc3-c3cc(C)nn32)cc1O (stereo unspecified) | 3.6
NS(=O)(=O)c1ccc(Oc2c(Cl)cccc2Cl)c([N+](=O)[O-])c1 | –
CCOC(=O)c1sc(N2C(=O)C(O)=C(C(=O)c3ccco3)C2c2cccs2)nc1C (stereo unspecified) | –
COC(=O)c1ccc2nsnc2c1 | 3.81
c1ccc2[nH]c(SCc3cn4ccsc4n3)nc2c1 | –
O=C1CC(c2ccccc2)Sc2nc(-c3ccc(F)cc3)nn21 (stereo unspecified) | –
COC(=O)Nc1ccc(SC(F)(F)F)cc1 | –
CC(C)(C)OC(=O)NC(COCc1ccccc1)C(=O)NCc1ccccc1 (stereo unspecified) | –
OCCn1c(SCc2ccccc2)nc2ccccc21 | –
COc1cc(S(=O)(=O)N2CCOCC2)c(OC)cc1Cl | –
CCOC(=O)N1CCc2c(sc(N)c2C#N)C1 | –
O=C1CSC(c2ccc(C(F)(F)F)cc2)N1c1ccc(C(F)(F)F)cc1 (stereo unspecified) | –
CN(C)c1nc(N2CCOCC2)nc(N(c2ccccc2)c2ccccc2)n1 | –
ONC=Nc1ccccc1Sc1nc2c(Cl)cc(Cl)cc2s1 | –
CCN(CC)C(=O)Cn1cc(C(=O)c2cccs2)c2ccccc21 | –
COc1ccc(-c2noc(-c3cccc(OC)c3OC)n2)cc1 | 4.1
Nc1nonc1-c1nc2ccccc2n1Cc1ccc(-c2nn[nH]n2)cc1 | –
CCOC(=O)/C(N=Nc1ccc(F)cc1F)=C(\C)O | –
Cc1ccc2nc(C(F)(F)F)cc(N3CCN(/C=C(/C#N)S(=O)(=O)c4cccs4)CC3)c2c1 | –
Cc1ccc(-c2cc3nc(-c4ccco4)cc(C(F)(F)F)n3n2)cc1 | –
COCCOC(=O)C1=C(C)NC2=C(C(=O)CCC2)C1c1ccccc1Br (stereo unspecified) | –
Cc1ccc(Sc2ccccc2C(=O)O)c(S(N)(=O)=O)c1 | –
SMILES | Dicer inh
O=C(c1cccc(C(F)(F)F)c1)N1CCc2sccc2C1c1ccc(OC(F)(F)F)cc1 (stereo unspecified) | –
Cc1ccc2nc(C)cc(N3CCOCC3)c2c1 | 4.4
C=CCNc1nc(-c2ccc(Cl)cc2)c(-c2ccccc2)s1 | –
Cc1ccc(O)c(C2=NN3C(C2)c2ccccc2OC3C(C)C)c1 (stereo unspecified) | –
Cc1ccc2nc(C3CCCCC3)cc(C(=O)O)c2c1 | –
COc1ccc(O)c(C2=NN3C(C2)c2cccc(OC)c2OC3c2cccnc2)c1 (stereo unspecified) | –
CCOC(=O)C1C(c2ccc(Br)cc2)C(C(=O)OCC)C(O)(C(F)(F)F)NC1(O)C(F)(F)F (stereo unspecified) | –
COc1ccc(OC2C(=O)N(Cc3ccc4c(c3)OCO4)C2c2cccs2)cc1 (stereo unspecified) | –
Cc1onc(-c2c(Cl)cccc2Cl)c1C(=O)NCCSC1=NCCN1 | –
CCCCCCCC(=O)Nc1nc2c(s1)CCc1cc(OC)ccc1-2 | –
Cc1nnc(Nc2ccc(C)c(C)c2)s1 | –
CCc1ccccc1N=C(N)N=C(N)N | 5.46
CCCCSC1=C(C#N)C(=O)NC(c2ccc(O)c(OC)c2)S1 (stereo unspecified) | 3.1
O=C1CC(c2nc3ccccc3n2Cc2ccccc2Cl)CN1c1ccccc1 (stereo unspecified) | 4
Cc1ccc(C(=O)NNc2ncnc3cc(-c4ccc(C(C)(C)C)cc4)sc23)cc1 | 6.2
O=C1CC(c2ccccc2)CC(=O)N1c1ccc(N2CCOCC2)cc1 | –
c1ccc(-c2ccc(C3Nc4cccc5cccc(c45)N3)cc2)cc1 | 3.2
O=[N+]([O-])c1cc(C(F)(F)F)ccc1Sc1ccc(C(F)(F)F)cn1 | –
O=C1C(Oc2ccccc2)C(c2ccc3c(c2)OCO3)N1Cc1ccc2c(c1)OCO2 (stereo unspecified) | –
C/C(=N\Nc1c(Cl)cc(Cl)cc1Cl)c1ccc(C#CC(C)(C)O)s1 | 3.2
CCn1nc(C)cc1C(=O)NNC(=S)NC | –
CC1=C(C(=O)OC2CCCC2)C(c2cccnc2)C2=C(CC(C)(C)CC2=O)N1 (stereo unspecified) | –
O=C1NC(c2ccccc2OCc2ccccc2)Nc2sc3c(c21)CCCC3 (stereo unspecified) | –
CCC1=C(C(=O)OC)C(c2ccc(Br)cc2)n2ncnc2N1 (stereo unspecified) | –
CCOC(=O)c1sc(-c2ccc3c(c2)CCO3)nc1C | –
Nc1ccc(-c2nc3ccc(N)cc3o2)cc1 | –
Cc1ccc(C2/C(=C(\O)c3ccc(Cl)cc3)C(=O)C(=O)N2c2cccnc2)cc1 (stereo unspecified) | –
Cc1onc(-c2ccccc2)c1CSc1n[nH]c(=O)n1Cc1ccco1 | –
CC1Oc2ccc(C(=O)c3cc4ccccc4o3)cc2NC1=O (stereo unspecified) | –
COC(=O)c1cc2cc(CC(=O)c3ccc(O)cc3O)ccc2o1 | –
